Measured values taken from PubChem BioAssay (EPA / NIEHS).
Activity calls are given as the source filed them. The calls were made as follows: active = hit-call score of the fitted dose curve at least 0.9, where 1 is the maximum; inactive = score below 0.9.

Tests used:
Settings in all cases: mRNA level, 48 h; actives raise or lower the signal
[1] = read-out: Apoptosis regulator Bcl-2 (Homo sapiens) (UniProt P10415); assay: LTEA_HepaRG_BCL2: Life Technologies and Expression Analysis (LTEA) Assay for Bcl-2 gene using HepaRG (AID 2283475)
Summary of the method: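 qRT-PCR of BCL2 transcript, normalized to three housekeeping genes (ACTB, GAPDH, POLR2A), after 48 h chemical exposure of HepaRG cells; concentrations top 100 uM with half-log dilutions, 0.5% DMSO vehicle, duplicates; changes up or down fitted relative to vehicle.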

[2] = read-out: Bcl-2 (BID) gene, BID (gene 637); assay: LTEA_HepaRG_BID: Life Technologies and Expression Analysis (LTEA) Assay for Bcl-2 (BID) gene using HepaRG (AID 2283476)
Summary of the method: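 Duplicate 48 h treatments of HepaRG cells in serum-free induction medium spanned 100 uM downward in half-log steps, 0.5% DMSO. Transcript change quantified by qRT-PCR against three housekeeping genes, fitted up or down versus DMSO.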

Caspase-3 (Homo sapiens) = Caspase-3 (Homo sapiens) (UniProt P42574); assay: LTEA_HepaRG_CASP3: Life Technologies and Expression Analysis (LTEA) Assay for cysteine-aspartic acid protease (CASP3) using HepaRG (AID 2283477)
Sequence of Caspase-3 (Homo sapiens) (P42574 whole entry, looked up): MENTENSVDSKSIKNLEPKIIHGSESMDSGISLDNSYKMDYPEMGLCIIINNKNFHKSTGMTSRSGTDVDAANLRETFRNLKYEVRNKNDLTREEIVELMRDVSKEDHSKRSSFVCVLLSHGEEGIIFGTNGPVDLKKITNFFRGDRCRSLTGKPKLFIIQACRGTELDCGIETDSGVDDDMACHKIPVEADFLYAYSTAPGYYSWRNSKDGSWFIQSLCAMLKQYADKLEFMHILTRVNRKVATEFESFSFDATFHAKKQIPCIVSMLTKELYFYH
Experimental: (§1) LTEA_HepaRG is a cell based, multiplexed-readout assay that uses HepaRG, a human liver cell line, with measurements taken at 48 hours after chemical dosing on a 96-well plate.LTEA_HepaRG_CASP3 is one of 102 assay component(s) measured in the LTEA HepaRG cell culture assay. It is a marker of Cell proliferation, survival, death.Data from the assay component LTEA_HepaRG_CASP3 was analyzed into 1 endpoint. This assay endpoint, LTEA_HepaRG_CASP3, was analyzed with bidirectional fitting relative to DMSO as the negative control and baseline of activity. Using a type of inducible reporter, measures of mRNA induction for gain or loss-of-signal activity can be used to understand regulation of transcription factor activity. To generalize the intended target to other relatable targets, this assay endpoint is annotated to the protease intended target family, where the subfamily is cysteine protease.
(§2) A total of 1060 chemcials from the ToxCast library were tested in eight-point concentration-response experiments. Cell culture and cytotoxicity assays were conducted at Thermo Fisher Scientific's Custom Services facility (Madison, WI). A single lot of human HepaRG cells (Thermo Fisher Scientific, Frederick, MD) was used for the cell culture experiments. 96-well format collagen type I coated plates of human HepaRG cells were prepared using established methods. Briefly, cryopreserved HepaRG cells were thawed, plated at a density of approximately 100,000 cells/well in HepaRG Thaw, Plate, and General Purpose media (HPRG770, Thermo Fisher Scientific), and incubated for 48 hours. […] Fluidigm's 96.96 Dynamic ArrayTM (Fluidigm, Amsterdam, the Netherlands) technology was used for gene expression analyses by quantitative reverse transcription polymerase chain reaction (qRT-PCR, performed by Quintiles/Expression Analysis, Durham, NC)89. […]

[3] = read-out: Cytochrome P450 (CYP24A1), CYP24A1 (gene 1591); assay: LTEA_HepaRG_CYP24A1: Life Technologies and Expression Analysis (LTEA) Assay for Cytochrome P450 (CYP24A1) using HepaRG (AID 2283478)
Experimental: as §1, with “plate.LTEA_HepaRG_CYP24A1” for “plate.LTEA_HepaRG_CASP3”, “NR mediated metabolism.Data” for “Cell proliferation, survival, death.Data”, “LTEA_HepaRG_CYP24A1” for “LTEA_HepaRG_CASP3”, “LTEA_HepaRG_CYP24A1,” for “LTEA_HepaRG_CASP3,”, “cyp” for “protease”, “xenobiotic metabolism.” for “cysteine protease.”
as §2

[4] = read-out: Cytochrome P450 (CYP1A2), CYP1A2 (gene 1544); assay: LTEA_HepaRG_CYP1A2: Life Technologies and Expression Analysis (LTEA) Assay for Cytochrome P450 (CYP1A2) using HepaRG (AID 2283479)
Summary of the method: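 Assesses CYP1A2 mRNA in human HepaRG liver cells after 48 h chemical exposure at up to 100 uM. Values come from qRT-PCR with bidirectional curve fitting relative to DMSO.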

[5] = read-out: cysteine-aspartic acid protease (CASP8), CASP8 (gene 841); assay: LTEA_HepaRG_CASP8: Life Technologies and Expression Analysis (LTEA) Assay for cysteine-aspartic acid protease (CASP8) using HepaRG (AID 2283480)
Summary of the method: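 Concentration-response in duplicate up to 100 uM (half-log steps, 0.5% DMSO) on differentiated HepaRG cultures for 48 h. Expression change of CASP8 mRNA is determined by TaqMan qRT-PCR with housekeeping-gene normalization.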

[6] = read-out: Cytochrome P450 (CYP2B6), CYP2B6 (gene 1555); assay: LTEA_HepaRG_CYP2B6: Life Technologies and Expression Analysis (LTEA) Assay for Cytochrome P450 (CYP2B6) using HepaRG (AID 2283481)
Summary of the method: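 Using 48 h treatment of HepaRG cells in serum-free induction medium, concentrations spanned half-log steps from 100 uM in 0.5% DMSO vehicle. CYP2B6 mRNA induction or loss is scored by qRT-PCR against DMSO.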

[7] = read-out: Cytochrome P450 2C19 (Homo sapiens) (UniProt P33261); assay: LTEA_HepaRG_CYP2C19: Life Technologies and Expression Analysis (LTEA) Assay for CYP2C19 using HepaRG (AID 2283482)
Summary of the method: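 Human HepaRG liver cells received test chemicals for 48 h (highest 100 uM, half-log dilutions in 0.5% DMSO). CYP2C19 mRNA induction or loss is read by multiplexed qRT-PCR and fitted in both directions versus vehicle.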

CYP2C8 (gene 1558) = assay: LTEA_HepaRG_CYP2C8: Life Technologies and Expression Analysis (LTEA) Assay for CYP2C8 using HepaRG (AID 2283483)
Summary of the method: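 This is a transcriptional endpoint in HepaRG cultures: 48 h exposure, highest concentration 100 uM. CYP2C8 mRNA is quantified by TaqMan qRT-PCR.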

CYP2C9 (gene 1559) = assay: LTEA_HepaRG_CYP2C9: Life Technologies and Expression Analysis (LTEA) Assay for CYP2C9 using HepaRG (AID 2283484)
Experimental: as §1, with “plate.LTEA_HepaRG_CYP2C9” for “plate.LTEA_HepaRG_CASP3”, “NR mediated metabolism.Data” for “Cell proliferation, survival, death.Data”, “LTEA_HepaRG_CYP2C9” for “LTEA_HepaRG_CASP3”, “LTEA_HepaRG_CYP2C9,” for “LTEA_HepaRG_CASP3,”, “cyp” for “protease”, “xenobiotic metabolism.” for “cysteine protease.”
as §2

Measured: AC50

Sequence of Apoptosis regulator Bcl-2 (Homo sapiens) (P10415 whole entry, looked up): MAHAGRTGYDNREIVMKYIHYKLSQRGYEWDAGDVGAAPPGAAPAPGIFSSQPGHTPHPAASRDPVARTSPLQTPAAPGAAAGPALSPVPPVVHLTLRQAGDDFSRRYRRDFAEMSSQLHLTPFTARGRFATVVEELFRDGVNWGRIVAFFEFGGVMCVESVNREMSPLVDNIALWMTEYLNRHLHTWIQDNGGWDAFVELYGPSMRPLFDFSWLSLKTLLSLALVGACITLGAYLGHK
Sequence of Cytochrome P450 2C19 (Homo sapiens) (P33261 whole entry, looked up): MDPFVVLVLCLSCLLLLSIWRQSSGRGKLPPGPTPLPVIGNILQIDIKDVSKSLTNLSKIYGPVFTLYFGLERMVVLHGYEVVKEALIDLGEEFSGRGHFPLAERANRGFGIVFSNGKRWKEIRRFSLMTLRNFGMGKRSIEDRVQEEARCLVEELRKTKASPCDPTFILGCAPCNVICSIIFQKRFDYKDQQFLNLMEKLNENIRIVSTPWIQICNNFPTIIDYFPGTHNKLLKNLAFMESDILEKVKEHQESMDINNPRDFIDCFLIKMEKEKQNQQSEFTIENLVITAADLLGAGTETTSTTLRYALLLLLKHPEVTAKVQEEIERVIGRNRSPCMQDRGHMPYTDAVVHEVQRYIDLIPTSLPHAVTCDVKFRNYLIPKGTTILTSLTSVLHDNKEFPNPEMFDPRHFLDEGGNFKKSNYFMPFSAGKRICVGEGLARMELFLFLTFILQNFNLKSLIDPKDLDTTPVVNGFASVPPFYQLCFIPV

C1CNCCN1
inactive: all assays above

Cc1ccc([N+](=O)[O-])cc1N
active: [4] 26.8 µM | [6] 18.4 µM
inactive: all other assays above

Nc1ccc(C(=O)O)cc1
active: [4] 50 µM
inactive: all other assays above
